The AC50 is the midpoint of the concentration-response curve, whichever way the signal moves.

Several values for one entry are separate records, joined by “and”; a condition that tells them apart may be missing. Equal values may be shown once. Some compounds were tested as several samples or in several runs, with calls that do not always agree. Activity calls are given as the source filed them. The calls were made as follows: active = hit-call score of the fitted dose curve at least 0.9, where 1 is the maximum; inactive = score below 0.9.

In PubChem BioAssay (EPA / NIEHS) one finds outcome and AC50 data, which are given here for 16 compounds.

Read-out in test [1]: Macrophage colony-stimulating factor (MCSF), CSF1 (gene 1435)
Put plainly: BSK_hDFCGF_MCSF: BioMAP Diversity Plus: hDFCGF Assay for Macrophage colony-stimulating factor (MCSF) Biomarker Activity (AID 2283060). The note with it: primary human foreskin fibroblasts; actives raise or lower the signal. An outline of the steps: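 ELISA read-out of M-CSF in human dermal foreskin fibroblast cultures, 24 h after chemical dosing; gain or loss of signal fitted bidirectionally relative to DMSO baseline.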

Test [2] is described as follows: BSK_hDFCGF_SRB: Viability Assessment in the BioMAP Diversity Plus: hDFCGF Assay (AID 2283061).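 Also: cells exposed to compound for 24 h before the read.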 Particulars: primary human foreskin fibroblasts. An outline of the steps:
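Primary human foreskin fibroblasts; 24 h post-dose; fixed 10% TCA, stained 0.1% SRB, A560 read; total protein as overt cytotoxicity measure; curves fit bidirectionally vs DMSO control.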

Read-out in test [3]: TIMP metallopeptidase inhibitor 1 (TIMP1), TIMP1 (gene 7076)
Put plainly: BSK_hDFCGF_TIMP1: BioMAP Diversity Plus: hDFCGF Assay for TIMP metallopeptidase inhibitor 1 (TIMP1) Biomarker Activity (AID 2283062). Particulars: primary human foreskin fibroblasts; actives raise or lower the signal. Put shortly:
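ELISA readout of TIMP-1 from human dermal foreskin fibroblast cultures 24 h post-dosing. Curves were fitted in both directions against DMSO baseline, with SRB total-protein staining in parallel cultures as a cytotoxicity check.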

Read-out in test [4]: Monokine induced gamma interferon (MIG), CXCL9 (gene 4283)
Put plainly: BSK_hDFCGF_MIG: BioMAP Diversity Plus: hDFCGF Assay for Monokine induced gamma interferon (MIG) Biomarker Activity (AID 2283063). The note with it: primary human foreskin fibroblasts; actives raise or lower the signal. Put shortly: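 Fibroblasts (human foreskin, primary) dosed, 24 h, MIG by ELISA; fit bidirectional vs DMSO.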

Read-out in test [5]: Matrix Metallopeptidase 1 (MMP1), MMP1 (gene 4312)
Put plainly: BSK_hDFCGF_MMP1: BioMAP Diversity Plus: hDFCGF Assay for Matrix Metallopeptidase 1 (MMP1) Biomarker Activity (AID 2283064). The note with it: primary human foreskin fibroblasts; actives raise or lower the signal. Put shortly:
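Primary human foreskin fibroblasts exposed to chemicals for 24 h; MMP1 measured by ELISA. Cytotoxicity tracked by SRB staining in parallel cultures; bidirectional fit relative to DMSO.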

Read-out in test [6]: Vascular cell adhesion molecule 1 (VCAM1), VCAM1 (gene 7412)
Put plainly: BSK_hDFCGF_VCAM1: BioMAP Diversity Plus: hDFCGF Assay for Vascular cell adhesion molecule 1 (VCAM1) Biomarker Activity (AID 2283065).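 As to AC50: VCAM-1 protein level quantified by ELISA after 24 h chemical exposure.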 The note with it: primary human foreskin fibroblasts; actives raise or lower the signal. Put shortly: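 ELISA read-out of VCAM-1 on human skin fibroblasts, 24 h post-dose; gain or loss of signal fitted bidirectionally against DMSO baseline.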

Read-out in test [7]: Plasminogen activator inhibitor-1 (PAI1), SERPINE1 (gene 5054)
Put plainly: BSK_hDFCGF_PAI1: BioMAP Diversity Plus: hDFCGF Assay for Plasminogen activator inhibitor-1 (PAI1) Biomarker Activity (AID 2283066). Particulars: primary human foreskin fibroblasts; actives raise or lower the signal. Put shortly: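 Primary dermal fibroblasts (human foreskin), hDFCGF system; compound 24 h; PAI-1 by ELISA; bidirectional fit vs DMSO control.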

Read-out in test [8]: Intercellular Adhesion Molecule 1 (ICAM1), ICAM1 (gene 3383)
Put plainly: BSK_KF3CT_ICAM1: BioMAP Diversity Plus: KF3CT Assay for Intercellular Adhesion Molecule 1 (ICAM1) Biomarker Activity (AID 2283067). Particulars: primary human keratinocytes with fibroblasts; actives raise or lower the signal. Put shortly: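 ELISA readout of ICAM-1; KF3CT human skin co-culture (keratinocytes + foreskin fibroblasts), 24 h post-dose; gain/loss fit vs DMSO baseline.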

Read-out in test [9]: Interferon-gamma inducible Protein 10 (IP10), CXCL10 (gene 3627)
Put plainly: BSK_KF3CT_IP10: BioMAP Diversity Plus: KF3CT Assay for Interferon-gamma inducible Protein 10 (IP10) Biomarker Activity (AID 2283068). Particulars: primary human keratinocytes with fibroblasts; actives raise or lower the signal. Put shortly: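 KF3CT co-culture (keratinocytes + foreskin fibroblasts), 24 h compound, IP-10 by ELISA; bidirectional fit vs DMSO baseline.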

Test [10] is described as follows: BSK_KF3CT_SRB: Viability Assessment in the BioMAP Diversity Plus: KF3CT Assay (AID 2283069).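 Also: total protein by sulforhodamine B staining as a cytotoxicity measure; read 24 h after compound addition.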 The note with it: primary human keratinocytes with fibroblasts. Put shortly: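 Human keratinocyte and foreskin fibroblast co-culture exposed to chemical for 24 h. Total protein measured in parallel cultures by 0.1% sulforhodamine B staining after 10% TCA fixation, read at 560 nm; bidirectional fit relative to DMSO.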

Regarding `OCC(F)(F)C(F)(F)C(F)(F)C(F)(F)C(F)(F)C(F)(F)CO`, the outcome in [1], in [2], in test [3], in test [4], in test [5] and in [6] was inactive. Further, the result in test [7], in test [8], in test [9] and in [10] was inactive.

Regarding `OCC(F)(F)C(F)(F)C(F)(F)C(F)(F)C(F)(F)C(F)(F)C(F)(F)C(F)(F)CO`, the half-maximal activity concentration (AC50) in test [1] was 47.9 µM (active) and 46.7 µM (active); in test [2], 38.3 µM (active) and 54.8 µM (active); in [3] it was 46.7 µM (active) and 54.5 µM (active); in [4], 44 µM (active) and 45.1 µM (active); in test [5] it was 55.2 µM (active) and 48.8 µM (active); in [6] it was 42.5 µM (active) and 21.8 µM (active). In addition, the AC50 in test [7] was 54.9 µM (active) and 56.4 µM (active); in test [8], 42.4 µM (active) and 42.7 µM (active); in test [9], 35.2 µM (active); in [10], 50.9 µM (active) and 44.1 µM (active). The outcome in test [9] was inactive.

Turning to `O=C=NCc1cccc(CN=C=O)c1`, the result in test [1], in test [2], in test [3], in test [4], in test [5] and in test [6] was inactive. Further, the outcome in test [7], in [8], in test [9] and in test [10] was inactive.

On to `O=S(=O)(O)CCC(F)(F)C(F)(F)C(F)(F)C(F)(F)C(F)(F)C(F)(F)C(F)(F)C(F)(F)F`, for which the outcome in [1], in test [3], in test [4], in [5], in [6] and in test [7] was inactive. Moreover, the result in [8], in test [9] and in test [10] was inactive. The concentration at half-maximal activity (AC50) is 54.3 µM (active) and 24.7 µM (active) in [2]; 30 µM (active) in [5].

Take `FC(F)(F)C(F)(F)C(F)(F)C(F)(F)C(F)(F)C(F)(F)CC[Si](Cl)(Cl)Cl`: the result in test [1], in test [2], in test [3], in [4], in test [5] and in test [6] was inactive. The outcome in test [7], in test [8], in [9] and in [10] was inactive.

`Nc1cc([N+](=O)[O-])cc(Cl)c1O`: the outcome in [1], in test [2], in test [3], in [4], in test [5] and in test [6] was inactive. The outcome in test [7], in [8], in [9] and in test [10] was inactive.

On to `O=C(O)CCC(F)(F)C(F)(F)C(F)(F)C(F)(F)C(F)(F)C(F)(F)C(F)(F)F`, for which the outcome in test [1], in [2], in [3], in [4], in test [5] and in test [6] was inactive. Also, the outcome in test [7], in test [8], in [9] and in test [10] was inactive. Further, the AC50 in [2] was 2.25 µM (active).

On to `FC(F)(F)C(F)(F)C(F)(F)C(F)(F)C(F)(F)C(F)(F)C(F)(F)CCI`, for which the AC50 was 1.47 µM (active) in test [1] and 3.33 µM (active) in [4]. The result in test [1], in test [2], in test [3], in test [4], in test [5] and in [6] was inactive. The outcome in test [7], in test [8], in test [9] and in test [10] was inactive.

With `CC(C)CCCC(C)CCO` (stereo not given), the result in test [1], in [2], in [3], in test [4], in [5] and in [6] was inactive. Moreover, in test [7], the result was inactive. Further, the AC50 was 36.5 µM (active) in test [8], 35.6 µM (active) in [9] and 34.4 µM (active) in test [10].

For the compound `NS(=O)(=O)C(F)(F)C(F)(F)C(F)(F)C(F)(F)C(F)(F)C(F)(F)F`, the result in test [1], in test [2], in test [3], in test [4], in test [5] and in test [6] was inactive. Further, the result in test [7], in test [8], in [9] and in test [10] was inactive. Further, in test [6], the AC50 is 26.9 µM (active).

On to `CC1=CC2C3C=CC(C3)C2C1C` (stereo not given), for which the result in [1], in test [2], in test [3], in test [4], in [5] and in [6] was inactive. Further, the result in [7], in [8], in test [9] and in [10] was inactive.

For the compound `C=CC(=O)OCCC(F)(F)C(F)(F)C(F)(F)C(F)(F)F`, the concentration at half-maximal activity (AC50) in test [1] was 21 µM (active) and 15 µM (active); in [2] it was 8.28 µM (active); in test [4], 25.3 µM (active) and 30.9 µM (active); in test [5], 14.5 µM (active) and 18.3 µM (active); in test [6], 13.7 µM (active) and 19.4 µM (active). For the same compound, the result in test [2], in test [3], in [7], in test [8], in test [9] and in [10] was inactive.

As for `C[Si](Cl)(Cl)CCC(F)(F)C(F)(F)C(F)(F)C(F)(F)C(F)(F)C(F)(F)F`, the AC50 in [1] was 0.605 µM (active); in [3], 739 nM (active); in test [4], 1.26 µM (active) and 1.52 µM (active); in [5] it was 1.18 µM (active); in [6] it was 1.4 µM (active) and 876 nM (active). Also, the result in test [1], in [2], in test [3], in test [5], in test [7] and in [8] was inactive. The outcome in [9] and in test [10] was inactive.

With `CNS(=O)(=O)C(F)(F)C(F)(F)C(F)(F)C(F)(F)C(F)(F)C(F)(F)C(F)(F)C(F)(F)F`, the outcome in test [1], in [2], in test [3], in test [4], in test [5] and in test [7] was inactive. Also, the result in test [8], in [9] and in test [10] was inactive. The AC50 in test [6] was 800 nM (active) and 1.94 µM (active).

Consider `O=C=Nc1cccc2c(N=C=O)cccc12`, for which the outcome in [1], in test [2], in [3], in test [4], in test [5] and in [6] was inactive. Further, the outcome in [7], in test [8], in test [9] and in test [10] was inactive.

On to `NC(=O)C(F)(F)C(F)(F)C(F)(F)C(F)(F)C(N)=O`, for which the result in test [1], in test [2], in [3], in test [4], in test [5] and in test [6] was inactive. The outcome in test [7], in [8], in test [9] and in test [10] was inactive.
